This note sets out measurements from PubChem BioAssay (EPA / NIEHS).

The source made the active and inactive calls. How the source made its calls: active means hit-call score of the fitted dose curve at least 0.9, where 1 is the maximum; inactive means score below 0.9.

This assay deals with X-box-binding protein 1 (Homo sapiens) (UniProt P17861). Description: ATG_Xbp1_CIS: Attagene CIS-FACTORIAL HepG2 Assay for human X-box Binding Protein 1 (XBP1) (AID 2282972). The settings on record: HepG2 XBP1 cis-element reporter, Attagene multiplex; actives raise or lower the signal. Here is the method: ATG_CIS is a cell-based, multiplexed-readout assay that uses HepG2, a human liver cell line, with measurements taken at 24 hours after chemical dosing in a 24-well plate.ATG_Xbp1_CIS is one of 52 assay component(s) measured or calculated from the ATG_CIS assay. It is designed to make measurements of mRNA induction, a form of inducible reporter, as detected with fluorescence intensity signals by Reverse transcription polymerase chain reaction (RT-PCR) and Capillary electrophoresis technology.Data from the assay component ATG_Xbp1_CIS was analyzed into 1 assay endpoint. This assay endpoint, ATG_Xbp1_CIS, was analyzed with bidirectional fitting relative to DMSO as the negative control and baseline of activity. Using a type of inducible reporter, measures of mRNA for gain or loss-of-signal activity can be used to understand the reporter gene at the transcription factor-level as they relate to the gene XBP1. Furthermore, this assay endpoint can be referred to as a primary readout, because this assay has produced multiple assay endpoints where this one serves a reporter gene function. To generalize the intended target to other relatable targets, this assay endpoint is annotated to the dna binding intended target family, where the subfamily is basic leucine zipper.
X-box-binding protein 1 (Homo sapiens), sequence (P17861 whole entry, looked up): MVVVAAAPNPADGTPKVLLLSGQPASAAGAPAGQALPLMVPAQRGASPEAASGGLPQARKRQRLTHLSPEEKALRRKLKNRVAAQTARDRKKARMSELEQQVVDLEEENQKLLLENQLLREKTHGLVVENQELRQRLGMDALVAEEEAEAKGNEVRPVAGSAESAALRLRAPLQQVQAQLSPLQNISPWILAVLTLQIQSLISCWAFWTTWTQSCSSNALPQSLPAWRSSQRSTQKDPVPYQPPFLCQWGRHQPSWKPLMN
Human liver HepG2 cells are transiently transfected with multiple reporter transcription units (MRTUs) in 6-well plates using FuGene 6 reagent (Roche; 3 ml FuGene/1 mg DNA). The MRTU constructs are regulated by a cis-regulating element (promoter). […] A major difference between the CIS and TRANS system is that in CIS activities of endogenous TFs are measured, whereas the TRANS assay evaluates changes in activities of exogenous, chimeric NR-Gal4 proteins. […] At the end of 24 hour incubation, total RNA was isolated using TriZol reagent (Invitrogen). The isolated RNA is then reverse-transcribed using oligo(dT) primer and Mo-MLV reverse transcriptase (Invitrogen) with DNAse I (Ambion) treatment for 30 min. The one-tenth of the produced cDNA was amplified by PCR using Taq DNA polymerase (Invitrogen) and two reporter sequence-specific primers. The PCR products were fluorescently labeled by primer extension with 6-arboxyfluorescein (6-FAM) 5'-labeled reporter sequence-specific primer (2 min at 95 C, 20 s at 68 C and 10 min at 72 C) and these products were digested with 5U of HpaI (New England Biolabs) for 2h at 37 C. The fragments were purified using Qiaquick PCR columns (Qiagen), analyzed on an ABI 3130xL genetic analyzer (Applied Biosystems) with peak positions identified by using a set of X-rhodamine (ROX)-labeled MapMarker1000 molecular weight standards (BioVentures). The raw capillary electrophoresis data was processed using Attagraph software (Attagene).
For the molecule `CCC1(C)NC(=O)NC1=O` (stereo not given), the outcome was inactive. On to `CC/C=C\CCOC(=O)CC`, for which the molecule was called inactive. Consider `ClC(c1ccccc1)(c1ccccc1)c1ccccc1`, for which the call was inactive. Turning to `OCCCCC(O)CO` (stereo not given), the result was inactive. Same read-out and setting: the value for `CN1CCOCC1` was “inactive”; that for `CC(C)OCCO` was “inactive”. In the case of `C=CC(=O)OCCC#N`, the AC50 – broadly, the concentration at which the activity in the assay is half-maximal – is 36.4 µM (active). With `CN(C)CCOC(C)(c1ccccc1)c1ccccn1` (stereo not given), the molecule was classed as inactive. For `C=CC(=C)CCCC(C)(C)OC(C)=O`, the molecule was classed as inactive.

In the case of `CCCCCCCCCCCCCCCC(=O)OC/C=C(C)/C=C/C=C(C)/C=C/C1=C(C)CCCC1(C)C`, the molecule was classed as inactive.

Regarding `OCc1cccc(Oc2ccccc2)c1`, the molecule was called inactive. For the molecule `NCC1CCCC(CN)C1` (stereo not given), the call was inactive. The same measure, in the same setting: as for `CCCCCCCC/C=C\CCCCCCCC(=O)OCC`, the entry is “inactive”; as for `O=C(CS)OCCOC(=O)CS`, “inactive”. Still for that read-out and setting: the value for `Nc1ccc2c(O)cc(S(=O)(=O)O)cc2c1` was “inactive”; that for `CC1=CC[C@@]23C[C@@H]1C(C)(C)[C@@H]2CC[C@H]3C` was “inactive”.

Turning to `COc1cc(Cl)c(OC)cc1N`, the molecule was called inactive. Still for that read-out and setting: as for `CCCC(=O)OCCc1ccccc1`, the entry is “inactive”. As to `CCC(C)c1cc([N+](=O)[O-])cc([N+](=O)[O-])c1OC(=O)OC(C)C` (stereo not given), the concentration at half-maximal activity (AC50) was 24.3 µM (active). On to `CCCC(O)C(O)CO` (stereo not given), for which the call was inactive. As for `CCc1ccc(O)c(OC)c1`, the molecule was classed as inactive. Regarding `COc1ccccc1N=Nc1c(S(=O)(=O)O)cc2cc(S(=O)(=O)O)cc(NC(C)=O)c2c1O`, the call was inactive. Still for that read-out and setting: the value for `Cc1c(OCC(F)(F)F)ccnc1CS(=O)c1nc2ccccc2[nH]1` (stereo not given) was “inactive”; that for `OCC#CCO` was “inactive”. `C/C=C(\C)C(=O)OCCc1ccccc1`: the outcome was inactive. The same measure, in the same setting: as for `O=C1OC(=O)c2c(Br)c(Br)c(Br)c(Br)c21`, the entry is “inactive”. On the same count and under the same terms, the value for `CCOc1ccc(NC(=O)CC(C)O)cc1` (stereo not given) was “inactive”; that for `C=C[Si]1(C)O[Si](C)(C=C)O[Si](C)(C=C)O[Si](C)(C=C)O1` (stereo not given) was “inactive”; that for `CC=Cc1ccc(OCC)c(O)c1` was “inactive”. Same read-out and setting: as for `CCOC(=O)CC(C)O` (stereo not given), the entry is “inactive”; as for `FC(F)(F)COCC(F)(F)F`, “inactive”. Turning to `C=CC(=O)OCCCC`, the molecule was called inactive. Same read-out and setting: the value for `O=C1OC(=O)c2c(Cl)c(Cl)c(Cl)c(Cl)c21` was “inactive”. Turning to `C=CCCCCCCCCCC`, the outcome was inactive.

On to `CS(=O)(=O)c1ccc(Cl)cc1`, for which the molecule was classed as inactive. Regarding `CC(C)(C)C1=CC(=O)C(C(C)(C)C)=CC1=O`, the outcome was inactive.

For the molecule `CCCCCCC(O)CCCCCCCCCCC(=O)O` (stereo not given), the result was inactive.

With `CC(=O)C1(C)CC2=C(CCCC2(C)C)CC1C` (stereo not given), the molecule was called inactive. The same measure, in the same setting: the value for `CC=Cc1ccc(OC)c(OC)c1` was “inactive”; that for `Clc1cc(Cl)c(-c2c(Cl)c(Cl)cc(Cl)c2Cl)cc1Cl` was “inactive”.
